Screening data deposited in PubChem BioAssay by several laboratories.
An excerpt weighted towards active compounds, which were near 2.9% of everything screened.
Exocytosis inh: lytic granule exocytosis inhibition; TALL-104 LAMP-1 surface exposure, flow cytometry; cells stimulated with thapsigargin and PMA; inhibition, % at 10 µM; 0.66% of 360,000 active; AID 651702;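 active means inhibition above about 55%, limit read from the data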
NadD inh: inhibitors of Staphylococcus aureus NadD; purified NadD enzyme, colorimetric absorbance read-out; inhibition, % at 20 µM; 0.78% of 360,000 active; in the data active means inhibition above about 26%
Beta2AR agonist: agonists of human beta-2 adrenergic receptor inducing internalization; P07550; Am2.2-beta2AR cells, FAP receptor internalization, flow cytometry; response, % (concentration not given with the values); 0.43% of 340,000 active; AID 504454;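 active means response above a set limit, near 3 SD of response in nonfluorescent compounds, cut at about 42% in these data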
Target sequence (P07550 whole entry, looked up): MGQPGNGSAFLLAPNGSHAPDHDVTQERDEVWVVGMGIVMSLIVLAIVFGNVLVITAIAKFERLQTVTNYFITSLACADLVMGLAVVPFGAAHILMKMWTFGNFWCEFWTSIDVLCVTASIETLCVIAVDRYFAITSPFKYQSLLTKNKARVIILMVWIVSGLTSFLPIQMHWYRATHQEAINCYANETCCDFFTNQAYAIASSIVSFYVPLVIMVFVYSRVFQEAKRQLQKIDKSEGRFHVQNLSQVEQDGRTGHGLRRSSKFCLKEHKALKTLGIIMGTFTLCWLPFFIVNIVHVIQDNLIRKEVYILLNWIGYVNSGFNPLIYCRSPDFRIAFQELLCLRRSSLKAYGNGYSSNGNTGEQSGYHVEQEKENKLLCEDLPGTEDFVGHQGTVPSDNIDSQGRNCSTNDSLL
GRK2 aptamer HTS: human GRK2 inhibition via aptamer displacement; P25098; bead flow cytometry, FAM-aptamer displacement from GRK2; inhibition of aptamer binding, % at 10 µM; 0.59% of 330,000 active;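 active means inhibition of aptamer binding above 40%, roughly 3 SD of noise, on plates passing a quality check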;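 further: median bead fluorescence of bound FAM aptamer so fluorescent compounds give negative values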
PP1 counter: PP1-alpha (human) inhibition in PP5 counter-screen; P62136; purified PP1alpha, OMFP fluorescence; inhibition, % at 6.7 µM; 0.9% of 320,000 active; AID 2235;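 active means inhibition above the mean inhibition of all tested compounds plus 3 SD, computed separately for each screening campaign, cut at about 15% in these data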
Active calls of the source: *; ! = not confirmed by another sample.

How did COc1cc(/C=C2\SC(=Nc3ccc(Cl)c(C(=O)O)c3)NC2=O)c(Br)c(Br)c1O do in these assays?
Exocytosis inh: 18; NadD inh: 70*; Beta2AR agonist: 3; GRK2 aptamer HTS: 5

How did O=C(N/N=C/c1ccc(Cl)cc1)c1sccc1OCc1ccc(F)cc1 do in these assays?
Exocytosis inh: 7; NadD inh: 0; Beta2AR agonist: 55*; GRK2 aptamer HTS: 0; PP1 counter: 4

How did COc1cc(NC(=O)COc2ccc(-n3ccnc3)cc2)cc(OC)c1 do in these assays?
Exocytosis inh: -1; NadD inh: -5; Beta2AR agonist: -4; GRK2 aptamer HTS: 0; PP1 counter: -7

How did COc1ccccc1C1=NOC(COc2ccc3c(C)cc(=O)oc3c2)C1 (configuration not stated) do in these assays?
Exocytosis inh: 10; NadD inh: -1; Beta2AR agonist: 44*; GRK2 aptamer HTS: 2; PP1 counter: 1

What do the screens show for `N#Cc1c([N+](=O)[O-])cc([N+](=O)[O-])cc1S(=O)(=O)Cc1ccccc1`?
Exocytosis inh: -1; NadD inh: -3; Beta2AR agonist: 94*; GRK2 aptamer HTS: 2; PP1 counter: 5

What do the screens show for `COc1ccc(CCn2c(C)cc(C(=O)COC(=O)c3ccc(NC(=O)CC#N)cc3)c2C)cc1`?
Exocytosis inh: 6; NadD inh: 40*; Beta2AR agonist: 12; GRK2 aptamer HTS: 0; PP1 counter: 13

What do the screens show for `O=S(=O)(Nc1cc2nc3ccccc3nc2n1Cc1ccccc1)c1ccc(Cl)cc1`?
Exocytosis inh: 66*; NadD inh: 24; Beta2AR agonist: -26; GRK2 aptamer HTS: 11; PP1 counter: 13

What do the screens show for `CN(C[C@H](Cc1ccccc1)N(C[C@H](Cc1cccc2ccccc12)N(CCc1ccccc1)N=O)N=O)N=O`?
Exocytosis inh: -3; NadD inh: -3; Beta2AR agonist: -1; GRK2 aptamer HTS: 12; PP1 counter: 16*

How did CCn1c(SCC(=O)N/N=C(/C)c2ccncc2)nc2ccccc21 do in these assays?
Exocytosis inh: 60*; NadD inh: 4; Beta2AR agonist: -3; GRK2 aptamer HTS: 1; PP1 counter: -2

What do the screens show for `Cc1ccc(C)c(OCC(=O)Nc2cc(NC(=O)COc3cc(C)ccc3C)cc(C(=O)O)c2)c1`?
Exocytosis inh: 0; NadD inh: 15; Beta2AR agonist: 6; GRK2 aptamer HTS: 1; PP1 counter: 8

How did N/C(=N\N=C/c1ccc(Br)cc1)N/N=C\c1ccc(Br)cc1 do in these assays?
Exocytosis inh: 63*; NadD inh: 15; Beta2AR agonist: 7; GRK2 aptamer HTS: 0; PP1 counter: 14

How did O=C(OCC(=O)N1CCCC1=O)c1nc(Cl)c(Cl)c(Cl)c1Cl do in these assays?
Exocytosis inh: -1; NadD inh: -7; Beta2AR agonist: 16; GRK2 aptamer HTS: 16; PP1 counter: -12

Results for Cc1cc(-c2csc(N)n2)c(C)n1-c1ccc(Cl)c(Cl)c1 ?
Exocytosis inh: 3; NadD inh: 36*; Beta2AR agonist: 3; GRK2 aptamer HTS: 3; PP1 counter: 17*

Results for CC(=O)c1sc2nc(-c3cccs3)ccc2c1N ?
Exocytosis inh: 30; NadD inh: 19; Beta2AR agonist: -12; GRK2 aptamer HTS: 0; PP1 counter: 8

What do the screens show for `Cc1ccc(S(=O)(=O)N(C)CCN(C)S(=O)(=O)c2ccc(C)cc2)cc1`?
Exocytosis inh: 0; NadD inh: 0; Beta2AR agonist: 27

Results for Cc1cccc(NC(=O)COc2ccc(/C=N\n3cnnc3)cc2)c1 ?
Exocytosis inh: -4; NadD inh: 2; Beta2AR agonist: -7; GRK2 aptamer HTS: 43*; PP1 counter: -2

How did Cc1ccc(C)c(NC(=O)C(Sc2nnc(-c3cccs3)o2)c2ccccc2)c1 (configuration not stated) do in these assays?
Exocytosis inh: 1; NadD inh: -2; Beta2AR agonist: 5; GRK2 aptamer HTS: 1; PP1 counter: 2

Results for Cc1ccc(OCCOC(=O)c2c(-c3ccccc3)noc2C)cc1 ?
Exocytosis inh: 73*; NadD inh: -6; Beta2AR agonist: 1; GRK2 aptamer HTS: 0; PP1 counter: 0

What do the screens show for `Cc1oc(-c2ccc(Cl)cc2)nc1CN1CCC(C(=O)NCc2cccnc2)CC1`?
Exocytosis inh: 2; NadD inh: -5; Beta2AR agonist: 8; GRK2 aptamer HTS: 2; PP1 counter: 1

How did Cc1ccc(-c2csc3ncnc(SCC(=O)Nc4nnc(C)s4)c23)cc1 do in these assays?
Exocytosis inh: -2; NadD inh: 18; Beta2AR agonist: -2; GRK2 aptamer HTS: 0; PP1 counter: 7

How did COc1ccc2c(c1)CC=C1C2CCC2(C)C(=O)C(=NO)CC12 (configuration not stated) do in these assays?
Exocytosis inh: 91*; NadD inh: -6; Beta2AR agonist: 1

Results for CSc1nc(C)nc(N/C=C(\C#N)S(=O)(=O)c2ccccc2Cl)n1 ?
Exocytosis inh: 10; NadD inh: 2; Beta2AR agonist: 9; GRK2 aptamer HTS: 5; PP1 counter: 0

How did C/C(CC(=O)Nc1cccc(C(F)(F)F)c1)=N\NC(=O)C1CCCCC1 do in these assays?
Exocytosis inh: 1; NadD inh: 10; Beta2AR agonist: -2; GRK2 aptamer HTS: 0; PP1 counter: 8

How did COc1ccc(-c2cc(C3CCNCC3)[nH]n2)cc1 do in these assays?
Exocytosis inh: -4; NadD inh: -1; Beta2AR agonist: 2; GRK2 aptamer HTS: 0; PP1 counter: 2

How did Cc1ccc(-c2c(C#N)c(N)nc3c2CCCC3)o1 do in these assays?
Exocytosis inh: 0; NadD inh: -3; Beta2AR agonist: 0; GRK2 aptamer HTS: 0; PP1 counter: -3

What do the screens show for `O=C(CNC(=O)Cc1ccccc1)N=Nc1c(O)[nH]c2ccccc12`?
Exocytosis inh: -9; NadD inh: -12; Beta2AR agonist: -3; GRK2 aptamer HTS: 0; PP1 counter: 2

How did CCOc1ccccc1NC(=O)CCCCCN1C(=O)[C@@H]2Cc3ccccc3CN2C1=O do in these assays?
Exocytosis inh: 1; NadD inh: -5; Beta2AR agonist: -6; GRK2 aptamer HTS: 11; PP1 counter: 1

How did CC[n+]1c(/C=C2\Sc3ccccc3N2C)ccc2cccc(C)c21 do in these assays?
Exocytosis inh: 68*; NadD inh: 13

What do the screens show for `Cc1cc([N+](=O)[O-])nn1Cc1ccc(C(=O)N/N=C/c2ccc(O)cc2O)cc1`?
Exocytosis inh: -2; NadD inh: -2; Beta2AR agonist: 5; GRK2 aptamer HTS: 0; PP1 counter: 16*

What do the screens show for `COc1cc(/C=C(\C#N)c2nc3ccccc3s2)ccc1OCC(=O)Nc1ccccc1`?
Exocytosis inh: -1; NadD inh: 2; Beta2AR agonist: 76*; GRK2 aptamer HTS: 0; PP1 counter: 0

Results for Cc1ccc(CN(C(=O)Cn2nnc3ccccc32)C(C(=O)NCc2ccco2)c2cccs2)cc1 (configuration not stated) ?
Exocytosis inh: -2; NadD inh: 0; Beta2AR agonist: 9; GRK2 aptamer HTS: 1; PP1 counter: 17*
